Data published in PubChem BioAssay (NCI).
About 83,000 compounds went through this panel and 20% of them were active in at least one assay; those are over-represented in the sample as a whole.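 48-hour exposure, single concentration, 96-well plates; percent growth endpoint where 0 means no net growth. Active: below 10.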 Values without a mark were called inactive. Activity calls are given as the source filed them.

These molecules were tested on U251 CNS (assay: NCI-60 one-dose screen, 48 h (100 = growth as untreated, 0 = no growth, -100 = all killed)). Settings: 10 µM unless noted.
Description: Growth inhibition of the U251 human tumor cell line is measured as a screen for anti-cancer activity. Cells are grown in 96 well plates and exposed to the test compound for 48 hours. Compounds are tested at a single concentration, which is 10^-5 M for most compounds. The reported endpoint is percent growth (GI% or GIPRCNT), where numbers from 0 - 100% represent growth inhibition, and numbers from -100% - 0 represent cell death. For example, a value of 40 represents 60% growth inhibition. A value of 0 means no net growth occurred over the course of the experiment. A value of -40 indicates 40% of cells at the beginning of the experiment died by the end of the experiment. A value of -100 means all cells are dead at the end of the experiment.
NCI-60 Human Tumor Cell Lines Screen was performed using the standard one-dose NCI protocol, which is described in more detail at https://dtp.cancer.gov/discovery_development/nci-60/default.htm.
Compounds with GIPRCNT values below 10 were considered active. Activity score was based on GIPRCNT using the following formula: […]
Score is 0 for GIPRCNT values of 100 or above, 50 for GIPRCNT values of 0, and 100 for GIPRCNT values of -100.

| SMILES | growth |
| --- | --- |
| COc1ccc(C2CC(c3cccc(Nc4ccncc4)c3)=NN2c2cc(Cl)cc(Cl)c2)cc1 (stereo not given) | -34.4% (active) |
| CC1=CC[C@@H]2CC[C@]3(C)[C@H](CC[C@@H]4[C@@]5(C)CCCNC(C)(C)[C@@H]5CC[C@]43C)[C@H]2[C@@H]1C | -90.8% (active) |
| Cc1cccc(C)c1-c1cc(Cc2ccc(Cl)cc2)c(=O)[nH]n1 | 101% |
| Cc1ccc2nc3c(cc2c1)CSc1nnc(-c2ccc[nH]c2=S)n1N3 | 112% |
| CN1CCN(CC#CCNC(=O)[C@]23CCC(C)(C)C[C@H]2C2=CC[C@@H]4[C@@]5(C)Cc6c([nH]c7ccccc67)C(C)(C)[C@@H]5CC[C@@]4(C)[C@]2(C)CC3)CC1 | 42.7% |
| O=C(CN1CCOCC1)Nc1ccc2ncnc(Nc3ccc(Oc4cccc(C(F)(F)F)c4)c(Cl)c3)c2c1 | 62.4% |
| CC(=O)OC1CCC2(C)C(CCC3C4CC=C(C(C)=O)C4(C)OC(=O)CC32)C1 (stereo not given) | 54.8% |
| CC1(C)[C@H](O)CC[C@]2(C)[C@@H]1CC[C@@]13C[C@@H](CC[C@H]12)[C@@](O)(CO)C3 | 108% |
| COC(=O)C1NC(=S)N(c2ccc(Cl)cc2)C1/C=C/c1ccccc1 (stereo not given) | 97.5% |
| Cc1ccc(C2CC(c3cccc(Nc4ccncc4)c3)=NN2c2ccccc2)cc1 (stereo not given) | -54.1% (active) |
| CC(C)(C#N)N1CCN(c2ccccc2Cl)CC1 | 102% |
| CCOC(=O)C1=C(C)NC(C)=C(C(=O)OCC)C1c1cc(Br)c(O)c(OC)c1 | 33.1% |
| COc1cc(C2CC(c3cccc(Nc4ccncc4)c3)=NN2c2ccccc2)cc(OC)c1OC (stereo not given) | 19.7% |
| CCC(C)C(N)C(=O)NNc1n[nH]c(=S)n1N (stereo not given) | 101% |
| CSc1nnc2c(=O)n(C)c(=O)n(C)c2n1 | 97.2% |
| COc1cc2nc(-c3ccc(-c4nn[nH]n4)cc3)[nH]c(=O)c2cc1OC | 105% |
| CC1(C)NCCC[C@]2(C)[C@H]3CC=C4[C@@H]5C[C@@](C)(CO)CC[C@]5(C)CC[C@@]4(C)[C@]3(C)CC[C@@H]12 | 34.2% |
| COc1ccc2c(Nc3ccc(NS(C)(=O)=O)cc3)c3ccccc3nc2c1 | 4.96% (active) |
| O=C(Nc1nc(-c2ccc(Br)cc2)cs1)c1cc(-c2ccc(Br)cc2)nc2ccc(Cl)cc12 | 76.8% |
| Fc1ccc(C2CC(c3cccc(Nc4ccncc4)c3)=NN2c2ccc(Cl)cc2)cc1 (stereo not given) | 8.99% (active) |

| SMILES | growth |
| --- | --- |
| O=C1/C(=C/c2ccc(O)cc2)COc2ccc(-c3ccccc3)cc21 | 63.6% |
| CC(=O)[C@@H]1CC[C@]2(C(=O)n3ccnc3)CC[C@]3(C)[C@H](CC[C@@H]4[C@@]5(C)Cc6c([nH]c7ccccc67)C(C)(C)[C@@H]5CC[C@]43C)[C@@H]12 | 87.7% |
| O=C(c1ccccc1)N1N=C(c2ccc(-n3ccc(C(F)(F)F)n3)cc2)CC1c1ccc[nH]1 (stereo not given) | 86% |
| NC(=O)c1ccc[n+](CC(=O)N2CCN(c3cc4c(cc3F)c(=O)c(C(=O)O)cn4C3CC3)CC2)c1 | 88.4% |
| N#Cc1cc(-c2nc3ccccc3s2)c(=O)n(NS(=O)(=O)c2ccc(Cl)cc2)c1N | 102% |
| O=C(Nc1sc2c(c1C(=O)O)CCCC2)c1cccc(C(F)(F)F)c1 | 88.3% |
| COc1cc(C2CC(c3cccc(Nc4ccncc4)c3)=NN2c2ccc(Cl)cc2)cc(OC)c1OC (stereo not given) | -53.2% (active) |
| Cc1cccc(Oc2ccc(Nc3ncnc4ccc(NC(=O)CNCCO)cc34)cc2Cl)c1 | 44.9% |
| Cc1ccccc1-c1cc(Cc2ccc(F)cc2)c(=O)[nH]n1 | 106% |
| C=C(C)[C@@H]1CC[C@]2(C(=O)NCC(=O)OC)CC[C@]3(C)[C@H](CC[C@@H]4[C@@]5(C)Cc6c([nH]c7ccccc67)C(C)(C)[C@@H]5CC[C@]43C)[C@@H]12 | 58.9% |
| COc1cc(-c2nc3occn3c2-c2ccnc(NCCNS(=O)(=O)c3ccc(Cl)cc3)n2)ccc1F | 90% |
| Clc1ccc(C2CC(c3cccc(Nc4ccncc4)c3)=NN2c2ccccc2)cc1 (stereo not given) | -11.4% (active) |
| O=S(=O)(c1cccc(NC2=Nc3cccc4cccc2c34)c1)N1CCCC1 | 65.7% |
| O=C(Nc1ccc2cc3ccc(NC(=O)N4CCCCCC4)cc3nc2c1)N1CCCCCC1 | -58.8% (active) |
| CN(C)CCCn1c2c(c3ccc(-c4ccn[nH]4)cc3c1=O)C(=O)c1ccccc1-2 | 16.9% |
| COc1ccc(-c2cnc(N)nc2-c2ccc(OC)cc2O)cc1 | 92.2% |
| CC(=O)O[C@H]1CC[C@@]2(C)[C@@H](CC[C@@H]3[C@@H]2CC[C@@]2(C)[C@H]3CC[C@]2(O)C(C)=O)C1 | 94% |
| Cc1nccc2c3ccc(OCc4cn(-c5ccc(Cl)cc5)nn4)cc3n(CCCc3ccccc3)c12 | 25.3% |
| O=S(=O)(c1ccc(N/N=C\c2ccccc2)cc1)c1ccc(N/N=C/c2ccccc2)cc1 | 66.6% |
| O=C1c2ccccc2C(=O)c2c(NCCN=Cc3ccccc3O)cccc21 | 60.5% |
